Columns and labels:
Format in all cases: functional
Plasmodium falciparum [1] = assay: GSK_TCMDC: Inhibition of Plasmodium falciparum 3D7 in whole red blood cells, using parasite LDH activity as an index of growth. Test compounds present at 2uM
Plasmodium falciparum [2] = assay: GSK_TCMDC: Inhibition of Plasmodium falciparum Dd2 in whole red blood cells, using parasite LDH activity as an index of growth. Test compounds present at 2uM
HepG2 = assay: GSK_TCMDC: Percent inhibition of human HepG2 cell line. Test compounds present at 10uM.

Compound	Inhibition (Plasmodium falciparum [1]) [%]	Inhibition (Plasmodium falciparum [2]) [%]	Inhibition (HepG2) [%]
NCC1CCCN1Cc1cccc(-c2ccc(-c3nc4cc(C(F)(F)F)ccc4[nH]3)s2)c1.O=C(O)C(F)(F)F (stereo not given)	100	96	17
Cc1[nH]c2ccccc2c1C1CCN(CCCCNC(=O)c2ccc(-c3ccc(C#N)cc3)cc2)CC1	100	97	19
CCCCCCC(C)c1cc(O)c2c(c1)OC(C)(C)C=C2c1ccncc1 (stereo not given)	98	29	0
CC1(C)CN2CCCC2c2cc(NC(=O)/C=C/c3ccccc3Cl)ccc21.Cl (stereo not given)	88	76	20
CCCCCN1CCN(Cc2cccc(NC(=O)c3ccc(Cl)c(Cl)c3)c2)CC1.O=C(O)C(F)(F)F	90	33	24
O=C(NCCCN1CCC(N2CCCCC2)CC1)C1=Cc2cc(Br)ccc2OC1	100	19	26
CN1CCC(N2CCN(CCOc3cc(NC(=O)/C=C/c4ccccc4Cl)ccc3Br)CC2)CC1.O=C(O)C(=O)O	100	99	36
Cc1ccccc1C1CCN(C2CCC(NC(=O)/C=C/c3cccc(F)c3)CC2)CC1 (stereo not given)	84	38	46
Cc1cc(C2CCN(CCCCNC(=O)c3ccc(-c4ccc(C(F)(F)F)cc4)cc3)CC2)c(C)cc1OCCOC1CCCCO1 (stereo not given)	95	5	30
CCC(C)NS(=O)(=O)c1ccc2nc(Nc3cccc(SC)c3)n(C(C)C(C)C)c2c1 (stereo not given)	94	70	0
